Sampled rows, rich in hits. Any-hit rate of the full collection: about 3.5%.
MITF primary: human MITF inhibition, primary screen; O75030; AlphaScreen MITF homodimerization, bead proximity signal; inhibition, % at 2.6 µM; 650,000 compounds, 0.91% hits; in the data active means inhibition above about 50%;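 further: 0% = vehicle wells with protein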
FBW7 activator: activators of human E3 ligase FBW7; Q969H0; AlphaScreen FBW7–phospho-cyclin E peptide binding, activator screen; normalized activity (activation), % at 26.1 µM; 650,000 compounds, 0.13% hits; in the data active means normalized activity above about 1.9%;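 further: purified mutant Fbw7 with reduced substrate affinity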
TEAD-YAP block: TEAD-YAP interaction inhibition. inhibition, % at 9.12 µM. HEK-TIYL cells, TEAD-Gal4/YAP UAS-luciferase luminescence. 640,000 compounds, 1.4% hits; in the data active means inhibition above about 32%;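 further: 0% = median of test compound wells and 100% = reference inhibitor wells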
GPR151 ag: human GPR151 activation | PathHunter beta-arrestin GPR151 cells, luminescence | Q8TDV0 | activation, % at 11.2 µM | AID 1508602 | 650,000 compounds, 1% hits; in the data active means activation above about 4.9%;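 further: 0% = median of compound wells and 100% = cells with positive control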
Target sequence (Q8TDV0 whole entry, looked up): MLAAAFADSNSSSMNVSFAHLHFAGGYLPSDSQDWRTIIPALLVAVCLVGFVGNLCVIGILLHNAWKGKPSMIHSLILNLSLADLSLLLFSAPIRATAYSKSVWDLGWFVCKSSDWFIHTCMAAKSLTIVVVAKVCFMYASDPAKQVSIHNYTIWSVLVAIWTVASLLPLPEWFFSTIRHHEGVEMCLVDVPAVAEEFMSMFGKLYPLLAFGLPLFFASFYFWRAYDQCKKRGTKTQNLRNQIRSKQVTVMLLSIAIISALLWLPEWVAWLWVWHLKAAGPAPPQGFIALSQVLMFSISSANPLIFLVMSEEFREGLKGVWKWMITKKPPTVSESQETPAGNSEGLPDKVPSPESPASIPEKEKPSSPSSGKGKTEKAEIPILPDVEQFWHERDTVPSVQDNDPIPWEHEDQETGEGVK
Numbers without * were called inactive; ! = a repeat was not active.

SMILES	MITF primary	FBW7 activator	TEAD-YAP block	GPR151 ag
COc1ccccc1-c1nc2ccc(C)cc2cc1CNCc1n[nH]c(=O)[nH]1	3.2	-0.2	-5.6	0.4
Oc1cc(O)c2c(c1)O[C@H](c1ccc(O)c(O)c1)[C@@H](O)C2	57.0*!	-0.2	-7.4	-0.3
NNC(=O)CN1C(=O)C2CC=C(Cl)CC2C1=O (stereo unspecified)	10.3	0.3	2.6	1.1
Oc1ccc(-c2cnc3ccccc3n2)cc1	-5.7	-0.1	52.3*	-10.0
CC(C)N(CCNc1nc(Nc2ccc(-n3ccnc3)cc2)nc2c1ncn2C(C)C)C(C)C	4.9	0.5	59.6*	-1.5
CC(=O)N1CCN(Cc2ccccc2[N+](=O)[O-])CC1	-14.3	0.0	1.4	0.1
O=C(Nc1sc2c(c1C(=O)Nc1ccccc1)CCC2)c1ccc([N+](=O)[O-])cc1	5.3	0.0	1.2	0.7
COc1ccc(-n2nc(C(=O)NCC(=O)NCCc3ccc(OC)c(OC)c3)c3ccccc3c2=O)cc1Cl	7.6	0.0	37.7*	-1.3
CC1=C(C(=O)OCCc2ccccc2)C(c2cccc(Cl)c2)NC(=O)N1 (stereo unspecified)	-2.9	-0.2	6.1	1.5
CCCN(C(=O)CCl)C1CCS(=O)(=O)C1 (stereo unspecified)	4.7	-0.1	50.3*	0.0
CC(=O)N(C1=C(N(C)C)C(=O)c2ccccc2C1=O)c1cc(C)cc(C)c1	12.7	-0.2	85.0*	-3.1
COc1ccc2oc(-c3cccs3)cc(=O)c2c1	3.0	-0.1	42.5*	-6.1
COC(=O)c1ccccc1NC(=O)CN(c1cc(C(F)(F)F)ccc1Cl)S(C)(=O)=O	-12.2	-0.2	2.8	-0.6
COc1cccc(-c2nc3ccccc3c(=O)n2NC(=O)c2cc(-c3ccccc3)nc3ccccc23)c1	2.0	0.0	9.3	0.5
CCOc1cccc(/C=N/NC(=O)c2cccs2)c1O	39.2	-0.2	50.1*	-2.3
OCC1CCCN1c1nc(Nc2ccc3c(c2)OCO3)c2ncn(-c3ccsc3)c2n1 (stereo unspecified)	22.1	-0.1	34.3*	-1.6
COC(=O)C1CCN(C(=O)C2CCCN(C3CCN(Cc4ccccc4)CC3)C2)CC1 (stereo unspecified)	-1.5	-0.1	3.9	1.0
CCC(C)NC(=O)CSc1nc2cc3c(cc2cc1C#N)OCO3 (stereo unspecified)	9.3	0.0	51.3*	-1.5
COCCN(CCOC)Cc1c(C)[nH]c2c(C)cccc2c1=O	29.5	0.9	-8.7	-0.7
COc1ccc(C(=O)N/N=C/c2ccc(O)c(OC)c2)cc1	-0.3	-0.1	-26.0	-0.9
Cc1nc(C(=O)N2CCc3c(cnc(C)c3CNC(=O)Cc3cccs3)C2)cs1	-5.8	-0.1	-18.9	-0.2
COc1ccc2cc3c(N)[nH]nc3nc2c1	1.0	-0.1	79.9*	-0.1
CC(C)NC(=O)C(=O)Nc1ccc(C(C)C)cc1	0.1	0.0	-80.6	0.9
Nc1ccc(C(=O)Nc2ccc(O)cc2)cc1	5.6	0.1	26.1	-0.4
COc1cc([N+](=O)[O-])cc(/C=N/NC(=O)c2cc(-c3ccccc3)n[nH]2)c1O	21.7	0.2	1.8	-0.3
SMILES	MITF primary	FBW7 activator	TEAD-YAP block	GPR151 ag
CCOc1ccc(S(=O)(=O)n2cnc3cc(C)c(C)cc32)cc1	-3.1	0.0	34.1*	0.7
CCC(C)Nc1c(-c2ccccc2)c(=O)c1=O (stereo unspecified)	9.1	0.2	9.4	0.9
Oc1ccc(-c2cnc3ccc(NCc4ccco4)nn23)cc1	5.7	-0.1	46.6*	-0.4
COc1cccc(/C=N/NC(=O)C2COc3ccccc3O2)c1O (stereo unspecified)	68.8*	-1.2	7.3	-0.2
Cc1cccc(-n2c(SCC(=O)Nc3nccs3)nnc2-c2cccnc2)c1C	-24.3	-0.2	-1.1	-0.8
CCCC(=O)Nc1ccc(OC)c(Cl)c1	15.9	0.4	-2.4	-2.5
CC(C)Nc1cc(N2CCN(C)CC2)c2noc3c2c1C(=O)c1ccccc1-3	52.1*	-0.7	7.4	-0.3
O=C(Nc1nc2ccccc2[nH]1)c1cccc(I)c1	-10.0	-0.1	-43.2	-0.4
CC(C)Oc1ccc(C(=O)Nc2nnc(-c3ccccn3)o2)cc1	7.0	-0.1	35.9*	-7.4
Cc1[nH]ncc1-c1ccc2cnc(Nc3ccc(-n4cnc(N5CCOCC5)n4)cc3)nc2c1	18.3	0.0	85.2*	0.5
CCOC(=O)CSc1ncnc2scc(-c3ccc(F)cc3)c12	-15.1	2.4*	-15.3	0.0
CCc1ccc(NS(=O)(=O)c2cc(Br)cc3c2N(C(C)=O)CC3)cc1	12.7	0.5	47.0*	-0.1
O=c1cc(-c2ccccc2)oc2c(O)c(O)ccc12	11.4	0.2	42.6*	-0.8
CCCOCCOC(=O)c1[nH]c2c(c1C)C(=O)CC(c1ccccc1)C2 (stereo unspecified)	-9.8	-0.1	42.9*	0.9
Cc1ccc(C(=O)Nc2cccc(OC(=O)c3cc(S(=O)(=O)N4CCOCC4)ccc3Cl)c2)cc1	1.3	-0.1	82.7*	-5.7
COc1cc(/C=C2\SC(N3CCCC(C)C3)=NC2=O)ccc1O (stereo unspecified)	1.7	-0.1	56.5*	0.9
O=[N+]([O-])c1ccc2[nH]cc(S(=O)(=O)Nc3ccc(C(F)(F)F)cc3)c2c1	11.9	1.0	5.2	0.4
CC(C)NCC(O)COc1ccc2c(c1)CCC2 (stereo unspecified)	-7.8	0.1	22.6	-1.9
CN(C)c1ccc(/C=N/N=C(\N)SC2CC(=O)N(c3cccc([N+](=O)[O-])c3)C2=O)cc1 (stereo unspecified)	-0.9	-0.1	5.3	-0.1
CCOc1cc(C2C(C#N)=C(N)Oc3c2ccc2ccccc32)ccc1O (stereo unspecified)	16.5	0.1	12.1	-0.3
CCCOc1ccc(C2Oc3ccc(Br)cc3C3CC(c4ccccc4)=NN32)cc1 (stereo unspecified)	8.3	0.2	-55.7	-1.6
COc1ccc(-c2cc(=O)c3ccc(O)cc3o2)cc1	-1.3	0.1	55.7*	-2.7
CC(=NC#N)c1c(C(F)(F)F)[nH]n(-c2nc3ccccc3s2)c1=O	2.4	0.1	41.6*	-7.4
COc1cc(C(=O)Nc2nc(-c3ccc(C)cc3C)cs2)cc(OC)c1OC	4.0	-0.1	32.3*	1.0
O=c1cc(Nc2ccc(N3CCCCC3)cc2)[nH]c(=O)[nH]1	-2.2	0.0	-8.5	1.7
SMILES	MITF primary	FBW7 activator	TEAD-YAP block	GPR151 ag
COc1cccc(C2C(C#N)=C(N)Oc3n[nH]c(-c4ccc5ccccc5c4)c32)c1 (stereo unspecified)	-2.8	-0.6	-2.0	0.6
Cc1ccc(/C=C2/SC(=S)N(CCS(=O)(=O)O)C2=O)o1	56.3*	-1.2	6.4	0.8
COc1cccc(C2C=C(c3cccc(Br)c3)Nc3ncnn32)c1 (stereo unspecified)	24.7	0.1	39.0*	1.5
Oc1c(C(Nc2ccccn2)c2ccc(OC3CCCC3)cc2)ccc2cccnc12 (stereo unspecified)	-0.7	-0.1	29.0	0.1
O=S(=O)(NCC1CCCO1)c1ccc(Cl)c(C(F)(F)F)c1 (stereo unspecified)	-5.8	1.0	7.4	0.5
C=CCOc1cccc(CNCCSc2nnnn2C)c1	-0.9	0.1	-2.4	0.1
CCCCN(CC)C(=O)NCc1noc2ccccc12	-20.8	-0.1	-1.7	0.2
CCN(CC)c1ccc(/C=N\Nc2cc(=O)n(C)c(=O)n2C)cc1	3.5	-0.1	55.0*	0.0
Cc1ccc(-n2ncc3c(SCC(N)=O)ncnc32)c(C)c1	10.8	0.3	-5.6	-0.2

Screening results: PubChem, The Scripps Research Institute Molecular Screening Center
